Data: the supplement of paper PMC6555819

Key:
Experiment in all cases: PBM binding z-score (relative to random genomic background probes); higher = stronger binding; sequences stand for … in GC…GCGATTGACAGCGTAGAATGAAGG
[1] = system: PPARg:RXRa DBDmut IVT, anti-RXR (DBD mutation: RXRa K156A/R161A, NR concentration 270 nM, RXRa partner concentration 90 nM)
Procedure, shortened: (§1)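 Binding buffer was PBS pH 7.4 with 2% milk, 0.02% Triton X-100, 1 mM DTT, 0.2 mg/mL BSA and 0.4 mg/ml salmon testes DNA. In it, ligand-free nuclear receptor dimers were incubated 1 h on custom Agilent 4×180K protein-binding microarrays carrying double-stranded probes. Antibodies against each partner (one per run) detected binding, and z-scores were calculated against random background probes after regression normalization of scanned fluorescence.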

[2] = system: PPARg:RXRa IVT, anti-PPARg (NR concentration 270 nM, RXRa partner concentration 90 nM)
Procedure, shortened: as §1

[3] = system: PPARg DBDmut:RXRa IVT, anti-PPARg (DBD mutation: PPARg1 K132A/R137A, NR concentration 270 nM, RXRa partner concentration 90 nM)
Procedure, shortened: as §1

[4] = system: PPARg DBDmut IVT, anti-PPARg (DBD mutation: PPARg1 K132A/R137A, NR concentration 270 nM)
Procedure, shortened: as §1

[5] = system: PPARg homodimer (NR concentration 180 nM)
Procedure, shortened: as §1

[6] = system: PXR:RXRa (NR concentration 270 nM, RXRa partner concentration 90 nM)
Procedure, shortened: as §1

[7] = system: PXR homodimer (NR concentration 270 nM)
Procedure, shortened: as §1

[8] = system: RARa:RXR (NR concentration 270 nM, RXRa partner concentration 90 nM)
Procedure, shortened: as §1

[9] = system: RARa homodimer (NR concentration 270 nM)
Procedure, shortened: as §1

[10] = system: RARb:RXRa (NR concentration 270 nM, RXRa partner concentration 90 nM)
Procedure, shortened: as §1

Sequence | PBM binding z-score [1] | PBM binding z-score [2] | PBM binding z-score [3] | PBM binding z-score [4] | PBM binding z-score [5] | PBM binding z-score [6] | PBM binding z-score [7] | PBM binding z-score [8] | PBM binding z-score [9] | PBM binding z-score [10]
ATCTATAGGTAACCAAGTTCAGTGAATGCCGAAC | 2.37 | 1.81 | 0.555 | 1.09 | 0.665 | 2.46 | 2.08 | 0.857 | 0.671 | 1.3
AATACAGGGTCAGTAGGCCAGAGTAGGTACGAAT | 3.22 | 4.8 | 1.82 | 0.929 | 1.97 | 1.86 | 0.246 | 2.94 | 1.18 | 3.92
ATCTCTAGGTCAAGTTCAGTGAAAGATCGATAGA | 6.76 | 6.5 | 2.13 | 1.61 | 2.41 | 3.45 | 2.13 | 3.16 | 1.74 | 4.55
TCAATGAGGTTATAAGATCAGGGAACGTTGCAAA | 2.23 | 0.886 | -0.23 | 0.398 | 0.29 | 0.939 | -0.134 | 1.47 | 0.789 | 1.31
AGAATGAGGTTATGATCAGGGAAACAGAATACAT | 1.69 | 2.07 | 1.68 | 0.713 | 0.605 | 1.02 | 0.186 | 1.6 | 0.566 | 1.42
TATACAGGGTAAAAGGCCAGAGTACGAATGTCGA | 1.68 | 2.88 | 1.57 | 1.04 | 1.27 | 0.286 | 0.409 | 0.32 | 0.622 | 1.85
CGTCCAAGGTCATAGGAGGTCTGTGAAGACAGAT | 2.76 | 3.51 | 0.436 | 0.0298 | 2.07 | 4.86 | 1.09 | 4.27 | 0.26 | 5.05
GATACAGGGTCAAGGCCAAAGTACGCGTATTGAT | 2.58 | 4.27 | 2.3 | 0.743 | 3.07 | 4.48 | 0.731 | 5.02 | 1.25 | 4.5
CATACAGGGTCAGCTAGGCCAGAGTGGGGACGGC | 1.06 | 2.57 | -0.069 | 1.07 | 1.44 | 2.19 | 0.0916 | 2.78 | 0.651 | 4.03
ACTCGGCGGACAAAGGTCAGAGCTACGCCAGTGA | 0.148 | 2.33 | -0.012 | -0.434 | 1.79 | 3.41 | 0.0332 | 4.18 | 0.924 | 4.22
CCAGACAGATGAAAGGTAACTCAGTCTGGTACGC | -0.108 | -0.154 | -0.0341 | -0.512 | 0.444 | 0.0908 | 0.0132 | 0.186 | 0.861 | 0.167
AGAAAGAGGGCACGCTGAGTTGATAGCAGAGTAG | 3.25 | 3.07 | 0.171 | -0.413 | 0.723 | 1.85 | -0.108 | 1.27 | -0.166 | 2.74
